# From PubChem BioAssay (NCI)
# The panel holds about 83,000 compounds, 20% with a hit somewhere; the sample as a whole holds those more often.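 A percent growth of 40 corresponds to 60% growth inhibition; 0 means no net growth; -100 means all cells died. Active threshold: below 10.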 A number with no mark means an inactive call. Activity calls are given as the source filed them.
# Test system: OVCAR-8 ovarian
# Assay: NCI-60 one-dose screen, 48 h (100 = growth as untreated, 0 = no growth, -100 = all killed)
# Settings: 10 µM unless noted
row,SMILES,growth
1,O=c1oc2ccc([N+](=O)[O-])cc2cc1Br,100%
2,O=C1/C(=C/c2ccccc2Br)COc2ccc(O)c(O)c21,9.72% (active)
3,COc1cc2c(c(OC)c1OC)-c1ccc(OC)c(=O)cc1[C@@H](NC(=O)CCl)CC2,8.53% (active)
4,CCCCNc1ccc(C#N)c(OCCN(CC)CC)c1,100%
5,O=C(c1ccccc1)C1C(=O)N2C(=S)N(c3ccccc3)C(=O)C2C1c1ccc(Cl)cc1 (configuration not stated),94.8%
6,CCOc1ccc(NC(=O)CSc2oc(-c3ccccc3)nc2S(=O)(=O)c2ccc(F)cc2)cc1,49.5%
7,COc1cc(-n2cc(-c3cc(O)c(C/C=C(\C)CCC=C(C)C)c(O)c3)nn2)cc2c1O[C@]1(C)CC[C@@H](O)C(C)(C)[C@H]1C2,16.4%
8,CCOC(=O)/C=C1\S/C(=N\Nc2cc(=O)[nH]c3ccc(Cl)cc23)N(c2ccccc2)C1=O,90.1%
9,O=c1oc2c(cnc3ccccc32)cc1-c1ccsc1,94.6%
10,C=CCc1c2c(c(OC)c3ccoc13)C(=O)/C(=C/c1ccccc1OC)O2,39.1%
11,CC(=O)Nc1nc2ccc(NS(=O)(=O)c3cccc4c(N(C)C)cccc34)cc2[nH]1,85.4%
12,O=C1C(Cl)=C(Oc2ccccc2)C(=O)c2ccccc21,85%
13,O=C(O)/C(=C\c1ccc(Cl)cc1)c1ccc(Cl)cc1,96.3%
14,OCc1cccc(-c2ccc3ncc(-c4nc(NC5CC5)ncc4F)n3c2)c1,-2.83% (active)
15,C=CCn1cc(-c2nc3ccccc3s2)c2cc(-c3ccc4c5c(cccc35)C(=O)N(N)C4=O)ccc21,102%
16,Cc1ccc(C(C(N)=O)C(C(N)=O)c2ccccc2)cc1 (configuration not stated),103%
17,CC(C)n1cnc2c(=S)nc[nH]c21,109%
18,CC(C)N1CN2C(=S)NC3C2N(C1)C(=S)N3C (configuration not stated),102%
19,S=C1CCSC(=S)N1CCCN1C(=S)CCSC1=S,55.3%

row,SMILES,growth
1,CCN1CCN(Cc2cn(CC(=O)Nc3ccc4c(ccn4Cc4ccccc4)c3)nn2)CC1,99.7%
2,CCOC(=O)CSc1ncnc2c1c(-c1ccccc1)c(-c1ccccc1)n2-c1ccc(C)cc1,54.5%
3,O=C1/C(=C/c2ccc(Cl)c(Cl)c2)CN(C(=O)C(Cl)Cl)C/C1=C\c1ccc(Cl)c(Cl)c1,0.621% (active)
4,CCO/C=N/C1=C(C#N)C(c2ccc(OC)cc2)c2sc3c(F)cccc3c2O1 (configuration not stated),36.5%
5,COc1ccc(C(c2cc(OC)c(OC)c(OC)c2)N2CCN(c3ccccc3)CC2)cc1 (configuration not stated),99.1%
6,CCN(CC)CCOc1ccc(C(=C(C)c2ccc(Cl)cc2)c2ccc(OCCN(CC)CC)cc2)cc1,-47.1% (active)
7,CN1CCN(C(=O)c2ccc(NC(=O)Nc3ccc(-c4nc(N5CCOCC5)c5cccn5n4)cc3)cc2)CC1,-3.62% (active)
8,Cc1ccc(S(=O)(=O)N2CCCC2CO)cc1 (configuration not stated),103%
9,Nc1c(C(=O)Nc2ccccc2Cl)sc2nc3c(cc12)C(O)CCC3 (configuration not stated),32.3%
10,Cc1nc2sc(C(=O)Nc3ccccc3)c(N)c2cc1C(=O)c1ccccc1,56%
11,O=C1CC(N2C(=O)/C(=C/C(Cl)=C\c3ccc([N+](=O)[O-])cc3)SC2=S)C(=O)N1c1ccc(Cl)cc1 (configuration not stated),15.7%
12,Cc1ccc(Cl)cc1Nc1nc(C(F)(F)F)ccc1C(=O)N/N=C/c1cccnc1,25.1%
13,CC(C)(C)n1cc(-c2ccnc(NCCCNS(=O)(=O)c3ccc(F)cc3)c2)c(-c2cccc(F)c2)n1,54.8%
14,COC(=O)/C(CCC=C(C)C)=C1\[C@@H](OC(C)=O)C[C@@]2(C)[C@H]1C[C@@H](O)[C@H]1[C@@]3(C)CC[C@H](NCCN)[C@@H](C)[C@@H]3CC[C@@]12C,86.3%
15,C=C1C(=O)O[C@H]2[C@H]1CC/C(COC(=O)NCc1ccc(Cn3c(=O)sn(CCI)c3=O)cc1)=C\CC[C@@]1(C)O[C@@H]21,89.4%
16,COc1cc(-c2nc(SCC(C)C)nc(Nc3cccc4ccccc34)c2C#N)cc(OC)c1OC,92.1%
17,Oc1c(Cl)cc(Cl)c2ccc(Cn3cc(-c4ccc(C(F)(F)F)cc4)nn3)nc12,70.7%
18,CC1(C)CC2=C3C=C[C@@H]4[C@@]5(C)CCC(=O)C(C)(C)[C@@H]5CC[C@@]4(C)[C@]3(C)CC[C@@]2(C(=O)O)CC1=O,89.6%
